Measurements reported in PubChem BioAssay (NCATS).
Records with an inconclusive call do not appear. Active and inactive are the calls of the source. Calls follow the shape of the dose curve; as a rule, active = well fitted curve in the direction sought with a large enough effect; inconclusive = small, poorly fitted or top-dose-only effect, or another doubt; inactive = no such curve, though single readings can be large; an effect the other way counts as inactive or inconclusive.

Legend:
[1] = Cellular Toxicity (caspase-3) H-4-II-E (AID 663);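 also: cells exposed to compound for 16 hr before readout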
Outline: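 H-4-II-E rat hepatoma, 1500 cells/well, 5 hr settle at 37 °C; compound 16 hr, 37 °C, complete medium; Caspase-Glo 3/7, 20 min RT; luminescence. DMSO = 0%, 100 uM tamoxifen = 100%; Hill-equation AC50.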

[2] = Cellular Toxicity (caspase-3) Hek293 (AID 664);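 also: cells exposed to compound for 16 h at 37 °C before readout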
Outline: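 qHTS, HEK293 (human embryonic kidney), 16 h cpd exposure in complete medium. Caspase-3/7 activation = luminescence increase; normalized to DMSO/100 uM tamoxifen; Hill-fit AC50.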

[3] = Cellular Toxicity (caspase-3) N2a (AID 665);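 also: compound exposure lasted 16 h at 37 °C before readout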
Outline: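 Caspase-3/7 activation, measured as increased luminescence from aminoluciferin release, is quantified in mouse N2a cells exposed to compounds for 16 h. Values are normalized to DMSO and 10 uM staurosporine, with AC50 derived by Hill modelling.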

[4] = Cellular Toxicity (caspase-3) NIH 3T3 (AID 666);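 also: caspase signal read after 16 h compound exposure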
Outline: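 Cells were plated at 1000 per well and incubated 5 hr at 37°C, then compound was added for 16 hr. Caspase-Glo 3/7 reagent followed for 20 min at room temperature before luminescence was read.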

[5] = Cellular Toxicity (caspase-3) Renal Proximal Tubule (AID 667);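 also: cells exposed to compound for 16 hours at 37 °C before detection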
Outline: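 Caspase 3/7 activation measured by luminescent aminoluciferin release in primary rat proximal tubule cells after 16 hr compound exposure at 37 °C. AC50 from Hill-fitted concentration-response, scaled between DMSO and 10 uM staurosporine.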

[6] = biological target: Cytochrome P450 3A4 (Homo sapiens) (UniProt P08684); assay: qHTS Assay for Activators of Cytochrome P450 3A4 (AID 885); also: nearly all actives have a fitted effect of over 65% in size
Outline: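 CYP3A4 activity: Luciferin-PPXE O-dealkylation, 25uM substrate, 200mM KPO4, RT throughout. Read-out is luciferase luminescence; higher values reflect activation.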

[7] = Cell Viability - LYMP2-001 (AID 921); also: series mostly up to about 92 µM; nearly all actives have a fitted effect of over 70% in size
Outline: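 Cellular ATP loss read by luciferase luminescence after 24 h compound exposure at 37 C in complete medium. LYMP2-001 lymphoblastoid cells, 2500/well; qHTS concentration-response data fitted with Hill equation for AC50.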

[8] = MultiTox-Fluor Cytotoxicity Assay - LYMP1-001 - Dead Cells (AID 946)
Outline: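 AC50 from Hill fit of concentration-response; data normalized to DMSO (basal) and 15 uM tetraoctylammonium bromide (100%). LYMP1-001 lymphoblastoid cells, 2500/well, 16 hr compound at 37 C; dead-cell protease fluorescence, Ex/Em 485/520.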

[9] = MultiTox-Fluor Cytotoxicity Assay - LYMP1-001 - Live Cells (AID 947)
[10] = Cell Viability - LYMP1-002 - Assay at 16 hr (AID 948)
Outline: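 ATP luminescence (CellTiter-Glo) was measured after 16 hr compound exposure at 37 C of 2500 lymphoblastoid LYMP1-002 cells per well. Concentration-response curves were fitted with the Hill equation to give AC50.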

[11] = MultiTox-Fluor Cytotoxicity Assay - LYMP1-002 - Live Cells (AID 955)
Outline: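 Cells were seeded at 2500 per well and incubated 5 hr. Compounds were then added for 16 hr at 37 C, followed by MultiTox-Fluor reagent for 60 min at room temperature and fluorescence reading of viable-cell protease signal.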

[12] = MultiTox-Fluor Cytotoxicity Assay - LYMP1-002 - Dead Cells (AID 960); also: nearly all actives have a fitted effect of over 60% in size
Outline: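 Cells were plated, rested 5 hr, then treated with compound dilution series for 16 hr at 37 C. After adding substrate reagent and 60 min at room temperature, dead-cell protease fluorescence gave concentration-response curves fitted by the Hill equation.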

[13] = MultiTox-Fluor Cytotoxicity Assay - LYMP1-003 - Dead Cells (AID 961); also: nearly all actives have a fitted effect of over 70% in size
Outline: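 Human lymphoblastoid LYMP1-003 cells (2500/well) were treated with compounds for 16 hr at 37 C in complete medium. Dead-cell protease release was read by bis-AAF-R110 fluorescence (Ex/Em 485/520). AC50 came from Hill fits, normalized to DMSO and 15 uM tetraoctylammonium bromide.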

[14] = MultiTox-Fluor Cytotoxicity Assay - LYMP1-003 - Live Cells (AID 962);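 also: cells exposed to compound for 16 hours at 37 °C; cytotoxic hits lower the live-cell protease signal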
Outline: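 Acute cytotoxicity is scored as a drop in live-cell protease activity in human lymphoblastoid LYMP1-003 cells after 16 hr compound exposure at 37 C. AC50 values come from Hill-equation modelling of concentration-response data.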

[15] = Cell Viability - LYMP1-003 - Assay at 24 hr (AID 963)
Outline: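 Cytotoxicity is scored as a concentration-dependent fall in ATP-linked luciferase signal in human lymphoblastoid LYMP1-003 cells treated 24 hr at 37 C in complete culture medium.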

[16] = Cell Viability - LYMP1-003 - Assay at 40 hr (AID 964); also: series mostly up to about 92 µM; nearly all actives have a fitted effect of over 60% in size
Outline: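 Luminescent ATP signal (CellTiter-Glo) served as the viability read-out after 40 hr compound treatment of human lymphoblastoid LYMP1-003 cells at 37 C. Decreases in ATP were fitted with the Hill equation to give AC50.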

[17] = Cell Viability - LYMP2-003 (AID 965);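 also: cells exposed to compounds for 24 h before reading; nearly all actives have a fitted effect of over 50% in size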
Outline: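 CellTiter-Glo luminescence quantified ATP loss after 24 h compound treatment of LYMP2-003 lymphoblastoid cells at 37 C. Titration series were fitted with the standard Hill equation to give AC50.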

[18] = Cell Viability - LYMP2-004 (AID 966); also: nearly all actives have a fitted effect of over 65% in size
Outline: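 qHTS cytotoxicity: human lymphoblastoid line, 24 hr compound treatment, 37 C, complete medium. Viability read as cellular ATP via luciferase luminescence; tetraoctylammonium bromide served as positive control.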

[19] = Cell Viability - LYMP2-005 (AID 967); also: series mostly up to about 92 µM
Outline: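 LYMP2-005 human lymphoblastoid cells (2500/well) were treated with compounds for 24 h at 37 C. Intracellular ATP was then measured by CellTiter-Glo luminescence after 30 min at room temperature. AC50 values came from Hill-equation fits of qHTS concentration-response data.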

[20] = Cell Viability - LYMP2-009 (AID 968); also: series mostly up to about 92 µM; nearly all actives have a fitted effect of over 55% in size
[21] = Cell Viability - LYMP2-011 (AID 969); also: nearly all actives have a fitted effect of over 60% in size
Outline: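 In this qHTS cytotoxicity format, compounds are tested across concentrations on human lymphoblastoid cells in complete medium for 24 hours at 37 C. Viability is taken as cellular ATP measured by luciferase luminescence.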

[22] = Cell Viability - LYMP2-013 (AID 970); also: series mostly up to about 92 µM; nearly all actives have a fitted effect of over 55% in size
Outline: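 Cytotoxicity is scored as a concentration-dependent drop in intracellular ATP in human lymphoblastoid cells after 24 hr compound exposure at 37 C. ATP is quantified by luciferase luminescence, and AC50 values come from Hill-equation modeling.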

[23] = Cell Viability - LYMP2-015 (AID 971); also: nearly all actives have a fitted effect of over 55% in size
Outline: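 Cells are seeded at 2500 per well and incubated 5 hr at 37 C. Compounds are added across a concentration series for 24 hr at 37 C. CellTiter-Glo is added, and luminescence is read after 30 min at room temperature.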

Measured: Potency

Chain of Cytochrome P450 3A4 (Homo sapiens) (P08684 whole entry, looked up): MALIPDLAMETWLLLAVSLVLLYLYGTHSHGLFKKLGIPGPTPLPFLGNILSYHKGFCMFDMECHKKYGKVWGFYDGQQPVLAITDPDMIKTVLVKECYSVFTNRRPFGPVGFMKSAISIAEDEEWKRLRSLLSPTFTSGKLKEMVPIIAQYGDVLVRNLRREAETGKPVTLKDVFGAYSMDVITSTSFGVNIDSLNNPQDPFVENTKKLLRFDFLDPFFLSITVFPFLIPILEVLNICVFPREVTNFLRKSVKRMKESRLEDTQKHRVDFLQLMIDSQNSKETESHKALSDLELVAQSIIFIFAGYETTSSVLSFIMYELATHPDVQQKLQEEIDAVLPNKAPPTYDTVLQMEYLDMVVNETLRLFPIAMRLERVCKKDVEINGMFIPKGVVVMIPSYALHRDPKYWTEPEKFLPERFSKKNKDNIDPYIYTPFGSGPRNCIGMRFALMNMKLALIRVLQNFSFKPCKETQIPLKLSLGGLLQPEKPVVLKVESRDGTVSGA

CC(C)(c1cc(Br)c(O)c(Br)c1)c1cc(Br)c(O)c(Br)c1
inactive: all assays above
